Experimental data taken from PubChem BioAssay AID1159580 (chemical genetic matrix, 2015).
Values joined by “and” are separate entries in the source; they are usually repeats but may differ in a detail not shown here. Equal values may be shown once. About 2,000 (36%) of roughly 5,500 compounds were called active. Not shown: some 18% with an inconclusive outcome. Rule as the data show it: active = normalized growth mostly below about 0.91 (no sharp cut-off); inconclusive = no clear call, values can overlap the other calls; inactive = mostly above about 0.92. Some of the results follow.

Experiment: chemical genetic growth profiling, strain panel (AID 1159580);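 also: tested at 20 µM; growth read once vehicle control cultures reached saturation at 30 °C; 1 = growth at the plate median or of vehicle wells; lower values mean less growth of the strain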
Conditions: S. cerevisiae deletion strains, growth OD

Measured: normalized growth

CCN(CC)C(C)CN1c2ccccc2Sc2ccccc21 (configuration not stated)
inactive: locus YAL013W, strain DEP1, stronger effect = lower value 0.983 | locus YAL030W, strain snc1, stronger effect = lower value 0.965 | locus YBR009C, strain hhf1, stronger effect = lower value 0.925 | locus YBR021W, strain FUR4, stronger effect = lower value 0.852 | locus YBR171W, strain sec66, stronger effect = lower value 0.998 | locus YBR229C, strain ROT2, stronger effect = lower value 0.982 | locus YBR231C, strain swc5, stronger effect = lower value 0.937 | locus YCL011C, strain gbp2, stronger effect = lower value 0.953 | locus YCL016C, strain dcc1, stronger effect = lower value 0.923 | locus YCL029C, strain bik1, stronger effect = lower value 0.933 | locus YCL061C, strain MRC1, stronger effect = lower value 0.932 | locus YCL069W, strain vba3, stronger effect = lower value 0.947 | locus YCR088W, strain abp1, stronger effect = lower value 0.986 | locus YDL005C, strain med2, stronger effect = lower value 1 | locus YDL035C, strain GPR1, stronger effect = lower value 0.917 | locus YDL040C, strain nat1, stronger effect = lower value 1 | locus YDL074C, strain BRE1, stronger effect = lower value 0.864 | locus YDL101C, strain DUN1, stronger effect = lower value 0.978 | locus YDL134C, strain PPH21, stronger effect = lower value 0.966 | locus YDL185W, strain tfp1, stronger effect = lower value 0.947 | locus YDL192W, strain arf1, stronger effect = lower value 0.97 | locus YDR001C, strain nth1, stronger effect = lower value 0.987 | locus YDR069C, strain doa4, stronger effect = lower value 0.973 | locus YDR101C, strain arx1, stronger effect = lower value 0.967 | locus YDR137W, strain rgp1, stronger effect = lower value 1.14 | locus YDR150W, strain NUM1, stronger effect = lower value 0.977 | locus YDR162C, strain NBP2, stronger effect = lower value 0.987 | locus YDR297W, strain sur2, stronger effect = lower value 0.939 | locus YDR318W, strain mcm21, stronger effect = lower value 0.926 | locus YDR334W, strain swr1, stronger effect = lower value 1.03 | locus YDR335W, strain msn5, stronger effect = lower value 0.959 | locus YDR392W, strain spt3, stronger effect = lower value 0.911 | locus YDR502C, strain sam2, stronger effect = lower value 0.954 | locus YEL003W, strain gim4, stronger effect = lower value 0.984 | locus YEL037C, strain rad23, stronger effect = lower value 0.984 | locus YEL061C, strain CIN8 (second series), stronger effect = lower value 0.992 | locus YEL061C, strain CIN8, stronger effect = lower value 0.991 | locus YER015W, strain faa2, stronger effect = lower value 0.937 | locus YER110C, stronger effect = lower value 0.956 | locus YER111C, strain swi4, stronger effect = lower value 0.987 | locus YER155C, strain BEM2, stronger effect = lower value 0.964 | locus YER167W, strain BCK2, stronger effect = lower value 0.909 | locus YFR010W, strain ubp6, stronger effect = lower value 0.914 | locus YGL078C, strain dbp3, stronger effect = lower value 0.98 | locus YGL086W, strain mad1, stronger effect = lower value 0.952 | locus YGL167C, strain pmr1, stronger effect = lower value 0.999 | locus YGL227W, strain vid30, stronger effect = lower value 0.995 | locus YGL248W, strain PDE1, stronger effect = lower value 0.957 | locus YGR078C, strain PAC10, stronger effect = lower value 0.905 | locus YGR135W, strain pre9, stronger effect = lower value 0.918 | locus YGR229C, strain SMI1, stronger effect = lower value 0.904 | locus YHR013C, strain ard1, stronger effect = lower value 0.972 | locus YHR030C, strain SLT2, stronger effect = lower value 0.976 and 1.03 | locus YHR079C, strain IRE1 (second series), stronger effect = lower value 0.935 | locus YHR079C, strain IRE1, stronger effect = lower value 1.06 | locus YHR094C, strain hxt1, stronger effect = lower value 0.95 | locus YHR129C, strain ARP1, stronger effect = lower value 0.986 | locus YHR200W, strain rpn10, stronger effect = lower value 0.95 | locus YIL066C, strain RNR3, stronger effect = lower value 0.97 | locus YIL073C, strain SPO22, stronger effect = lower value 0.767 | locus YIL125W, strain kgd1, stronger effect = lower value 0.98 | locus YIR030C, strain dcg1, stronger effect = lower value 0.953 | locus YJL092W, strain hpr5, stronger effect = lower value 0.954 | locus YJL095W, strain BCK1 (second series), stronger effect = lower value 0.946 | locus YJL095W, strain BCK1, stronger effect = lower value 0.861 and 1.02 | locus YJL115W, strain asf1, stronger effect = lower value 0.992 | locus YJL129C, strain trk1, stronger effect = lower value 1.04 | locus YJL134W, strain LCB3, stronger effect = lower value 0.986 | locus YJL154C, strain vps35, stronger effect = lower value 0.975 | locus YJL164C, strain tpk1, stronger effect = lower value 0.928 | locus YJL168C, strain set2, stronger effect = lower value 0.961 | locus YJL187C, strain SWE1 (second series), stronger effect = lower value 0.957 | locus YJR043C, strain POL32, stronger effect = lower value 0.903 | locus YJR066W, strain TOR1, stronger effect = lower value 0.872
active: locus YAL021C, strain ccr4, stronger effect = lower value 0.399 | locus YAL026C, strain drs2, stronger effect = lower value 0.77 | locus YBL061C, strain skt5, stronger effect = lower value 0.909 | locus YBR023C, strain chs3, stronger effect = lower value 0.889 | locus YBR279W, strain paf1, stronger effect = lower value 0.896 | locus YDR159W, strain sac3, stronger effect = lower value 0.775 | locus YDR195W, strain ref2 1.23 [resistant] | locus YDR388W, stronger effect = lower value 0.914 | locus YER016W, strain bim1, stronger effect = lower value 0.921 | locus YER155C, strain BEM2 (second series), stronger effect = lower value 0.751 | locus YGL173C, strain kem1, stronger effect = lower value 0.898 | locus YGL240W, strain doc1, stronger effect = lower value 0.799 | locus YGL253W, strain hxk2, stronger effect = lower value 0.907 | locus YGR252W, strain gcn5, stronger effect = lower value 0.72 | locus YHR027C, strain rpn1, stronger effect = lower value 0.796 | locus YHR142W, strain chs7, stronger effect = lower value 0.863 | locus YJL166W, strain qcr8, stronger effect = lower value 0.898 | locus YJL187C, strain SWE1, stronger effect = lower value 0.911
